# About 1,100 (44%) of roughly 2,500 compounds were called active. So high a share suggests a set chosen from earlier hits. The list shows a part of the results. A number with no mark means an inactive call.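 Rule for the calls: active = inhibition above 50% at 4 µM in the single-point screen; inactive = inhibition of 50% or less.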
# Assay: TNF-a-driven NF-kB reporter inhibitors, primary screen, selectivity assay for NOD1/NOD2 signaling inhibitor project, cell-based, HEK293T NF-kB-Luc, luminescence (AID 1852)
# Conditions: TNF-a induced, 14 h, at 4 µM, hits give high values
row,SMILES,inhibition
1,CC(=O)c1c(C)oc2ccc(N(C(C)=O)S(=O)(=O)c3ccc(F)cc3C)cc12,-8.7%
2,O=C(NC(NC(=S)Nc1ccccc1)C(Cl)(Cl)Cl)c1cccc(Cl)c1 (stereo unspecified),23.1%
3,O=C(NCCc1ccccc1F)c1ccc2c(c1)OCCO2,80.8% (active)
4,CCCCCCc1cc2cc(C(=O)OCC)c(=O)oc2cc1O,9.4%
5,Cc1ccc(-n2c3nc(=O)[nH]c(=O)c-3cc3cc([N+](=O)[O-])ccc32)cc1C,41.9%
6,O=C1/C(=C/c2ccc(O)c([N+](=O)[O-])c2)SC(=S)N1Cc1ccccc1,88.5% (active)
7,Cc1cccc(C(=O)Nc2sc3c(c2C(=O)O)CCCC3)c1,-8.5%
8,O=c1c2cc(Br)ccc2nc(-c2ccc(Cl)cc2)n1O,-30%
9,Cc1nc(N2CCC(C(N)=O)CC2)c2c(-c3cccs3)csc2n1,57.4% (active)
10,CCc1nnc(NC(=O)c2ccc(Cl)c(S(=O)(=O)N3CCc4ccccc43)c2)s1,53.5% (active)
11,O=C(/C=C/c1cccs1)Nc1sc2c(c1C(=O)O)CCCC2,17.8%
12,O=C(CCCn1c(=S)[nH]c2cc3c(cc2c1=O)OCO3)N1CCN(c2ccc(Cl)cc2)CC1,35.9%
13,CCn1nc(C)c(C(=O)Nc2cc(Oc3cc(C)cc(C)c3)cc([N+](=O)[O-])c2)c1C,24.6%
14,O=C1CSC(c2cccnc2)N1CCc1ccccn1 (stereo unspecified),0.7%
15,O=C(O)CCC(=O)c1ccc2ccc3cccc4ccc1c2c34,50% (active)
16,Cc1onc(-c2c(F)cccc2Cl)c1C(=O)Nc1nnc(C(F)(F)F)s1,48.9%
17,C/C(=N\NC(=O)COc1ccccc1-c1ccccc1)c1ccccn1,106% (active)
18,Nc1ccc(S(=O)(=O)Nc2nccc(/C=C/c3ccc(Cl)cc3Cl)n2)cc1,4%
19,N#C/C(=C(/O)COC(=O)COc1cccc(Br)c1)c1nc2ccccc2[nH]1,33%
20,Cc1ccnc(NC(=O)Nc2ccc3c(c2)N(C)C(=O)CS3)c1,-55.6%
21,O=c1c(Cl)c(Cl)cnn1Cc1nnc(-c2ccc(Cl)cc2)o1,51.5% (active)

row,SMILES,inhibition
1,O=C(Nc1ccc(N2CCN(C(=O)c3ccccc3)CC2)c(Cl)c1)c1ccc(Br)o1,67.5% (active)
2,Cc1ccc(S(=O)(=O)c2cc3cc(Br)ccc3oc2=O)cc1,58.4% (active)
3,Cc1cc(Cl)c(S(=O)(=O)N2CCSCC2)cc1OCC(=O)NC1CCCCC1,44.2%
4,CCN1/C(=C/C(C)=C/c2sc3ccccc3[n+]2CC)Sc2ccccc21,71.8% (active)
5,Cn1ncc([N+](=O)[O-])c1C(=O)Nc1ccc(-c2ccccc2)cc1,-39.7%
6,O=C(/C=C/c1ccc([N+](=O)[O-])s1)N1CCCCC1,54.6% (active)
7,O=C(O)c1ccc(N/N=C/c2ccc3nccnc3c2)cc1,48.6%
8,O=C(NCc1ccco1)c1nc2c(nnn2Cc2ccccc2Cl)c(=O)[nH]1,78.4% (active)
9,C=CC[n+]1c(-c2ccc(C)cc2)csc1Nc1ccc(NC(C)=O)cc1,99.4% (active)
10,CC(C)(C)OC(=O)N1Cc2ccccc2C[C@H]1C(=O)NCC(=O)NC1CCCC1,11%
11,COc1ccc(-n2c(C)c(C(C)=O)c3cc(O)ccc32)cc1,72.1% (active)
12,CCOc1ccc(OCCN2C(=O)NC3(CCCc4ccccc43)C2=O)cc1 (stereo unspecified),18.7%
13,O=C(Nc1ccc(Cl)c(Cl)c1)OCc1cnc(Cl)s1,-13.5%
14,Cc1ccc(-c2csc(=Nc3cccnc3)n2CCCn2ccnc2)cc1C,94.3% (active)
15,Cc1ccc(S(=O)(=O)Nc2cc(C(C(=O)OC(C)C)C(=O)C(F)(F)F)c(O)c3ccccc23)c(C)c1 (stereo unspecified),72% (active)
16,COc1cc(OC)c(OC)cc1/C=C/C(=O)c1ccc(NS(=O)(=O)c2ccc(C)cc2)cc1,70.3% (active)
17,Oc1c(I)cc(Cl)c2cccnc12,104% (active)
18,CCN(c1ccccc1)S(=O)(=O)c1ccc(NC(=O)c2nc(S(C)(=O)=O)ncc2Cl)cc1,30%
19,COc1ccc(C(C(=O)NC2CCCCC2)N(C(=O)CCl)c2ccc(OC)cc2)cc1 (stereo unspecified),40.2%
20,Cc1ccc(S(=O)(=O)Nc2cccc3cccnc23)c([N+](=O)[O-])c1,103% (active)
21,CN(C)S(=O)(=O)Oc1cccc(C(=O)Nc2ccc(Cl)c(Cl)c2)c1,-28.2%

row,SMILES,inhibition
1,O=C(Nc1ccc(CN2CCOCC2)cc1)c1ccc(-c2ccc(Cl)cc2Cl)o1,44.2%
2,COc1ccc2ncn(-c3ccccc3)c2c1,53.8% (active)
3,CCCCCCc1cc2cc(S(=O)(=O)c3ccc(F)c(Cl)c3)c(=O)oc2cc1O,38.7%
4,Cc1nc(Sc2nnnn2C)c2c3c(sc2n1)CCC3,25.5%
5,Cc1csc2ncnc(N3CCN(C(=S)Nc4ccc(C(F)(F)F)cc4)CC3)c12,66.1% (active)
6,COc1ccc(-c2[nH]ncc2-c2ccc3c(c2)OCCO3)c(O)c1,102% (active)
7,c1ccc2c(c1)oc1c(Nc3ccc(CN4CCOCC4)cc3)ncnc12,4.6%
8,O=C1c2ccccc2S(=O)(=O)N1Cc1nc2ccccc2s1,53.2% (active)
9,CC(=O)c1ccc(N2CCN(S(=O)(=O)c3ccc4c(c3)CC(C)N4C(C)=O)CC2)cc1 (stereo unspecified),47.2%
10,C=CCn1c(Oc2ccc(C(=O)OC)cc2)nc2c1c(=O)n(C)c(=O)n2C,47.2%
11,O=[N+]([O-])c1ccc(N/N=C/c2sc(N3CCOCC3)nc2-c2ccccc2)c(S(=O)(=O)Nc2ccccc2Cl)c1,88.5% (active)
12,CCCC(Oc1ccc(Br)cc1)c1nc2c3cc(OC)c(OC)cc3nc(=S)n2[nH]1 (stereo unspecified),104% (active)
13,O=C(c1ccc(S(=O)(=O)N2CCCCC2)cc1)N1CCN(CCN2C(=O)c3cccc4cccc(c34)C2=O)CC1,31%
14,CCOc1ccc2[nH]c3c(NCCc4ccc(OC)c(OC)c4)ncnc3c2c1,39.1%
15,CCCC(=O)NC(c1cccs1)c1cc([N+](=O)[O-])c2cccnc2c1O (stereo unspecified),71.3% (active)
16,CCOC(=O)c1ccc2nc(Nc3nc4ccc(F)cc4s3)sc2c1,-87.4%
17,O=C(Cc1cc(C(=O)O)c2ccccc2n1)Nc1ccccc1,-8.7%
18,O=C(CCl)N=c1sccn1Cc1cccc2ccccc12,44.1%
19,C=CCn1c(O)c(N=NC(=S)Nc2ccccc2F)c2ccccc21,100% (active)
